An excerpt weighted towards active compounds, which were near 0.31% of everything screened.
TRPML1 inh = qHTS for Inhibitors of the Human Mucolipin Transient Receptor Potential 1 (TRPML1). Mucolipin-1 (Homo sapiens), Q9GZU1. TRPML1-inducible cells, Ca2+ dye fluorescence, FDSS; active compounds read low; inhibition of EC80 agonist-evoked calcium signal. activity change, negative = inhibition, % (test concentration not listed). hit rate 0.02% among 390,000. AID 624415, 2012; in the data active means activity change below about -50%; inconclusive means between about -30% and that limit;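 further: stimulus is agonist 54-4 at its EC80 concentration; on the % scale 0 is the no-effect control and ±100 the full control effect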
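Tet-induced TRPML1-DL cells loaded with Ca8 no-wash calcium dye were read kinetically on FDSS. Compound addition was followed by EC80 agonist 54-4 (4 uM final); inhibition was read over 110 s.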
TRPV1 ag = HTS Assay for Compounds that Act as Agonists of the Vanilloid Receptor 1; Transient receptor potential cation channel subfamily V member 1 (Homo sapiens), Q8NER1; TRPV1-expressing cells, Fluo-8 calcium influx, agonist mode; activation, % at 8.33 µM; hit rate 0.19% among 320,000; AID 540275, 2011; in the data active means activation above about 80%; inconclusive means between about 30% and that limit; further: 0% is about no effect
Target sequence (Q8NER1 whole entry, looked up): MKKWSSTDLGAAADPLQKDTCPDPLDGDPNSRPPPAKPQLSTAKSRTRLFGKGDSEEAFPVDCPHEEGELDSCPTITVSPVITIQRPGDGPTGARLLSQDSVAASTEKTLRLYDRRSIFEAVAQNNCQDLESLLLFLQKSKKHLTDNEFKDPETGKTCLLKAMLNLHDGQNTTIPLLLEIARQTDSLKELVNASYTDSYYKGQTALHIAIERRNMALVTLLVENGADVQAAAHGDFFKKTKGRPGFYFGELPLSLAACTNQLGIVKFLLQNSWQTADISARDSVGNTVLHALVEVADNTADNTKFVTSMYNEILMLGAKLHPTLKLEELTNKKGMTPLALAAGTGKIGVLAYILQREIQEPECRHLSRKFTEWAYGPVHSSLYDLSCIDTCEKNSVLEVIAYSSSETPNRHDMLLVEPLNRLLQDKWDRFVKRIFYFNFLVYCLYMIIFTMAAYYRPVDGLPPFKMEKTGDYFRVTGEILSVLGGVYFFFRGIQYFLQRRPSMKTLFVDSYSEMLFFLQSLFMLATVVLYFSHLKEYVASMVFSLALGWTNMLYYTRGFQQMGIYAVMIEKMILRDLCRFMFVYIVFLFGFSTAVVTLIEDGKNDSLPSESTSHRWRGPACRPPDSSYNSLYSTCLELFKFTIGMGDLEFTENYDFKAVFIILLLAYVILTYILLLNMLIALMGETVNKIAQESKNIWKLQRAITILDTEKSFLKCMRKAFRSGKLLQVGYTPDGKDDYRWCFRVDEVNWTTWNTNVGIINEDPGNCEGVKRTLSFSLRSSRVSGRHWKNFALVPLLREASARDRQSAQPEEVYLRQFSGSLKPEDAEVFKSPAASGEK
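TRPV1-expressing cells were cultured overnight at 35.5C and loaded with Fluo-8 calcium dye for 40 to 90 min at room temperature. After a 10 s baseline, compound was added and calcium influx was read kinetically for 3 min (ex 480/em 520 nm).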
TRPV1 PAM = HTS Assay for Compounds that Act as Potentiators of the Vanilloid Receptor 1 | Transient receptor potential cation channel subfamily V member 1 (Homo sapiens), Q8NER1 | TRPV1-expressing cells, Fluo-8 calcium influx, capsaicin EC20 potentiation | potentiation, % at 8.33 µM | hit rate 0.02% among 320,000 | AID 540277, 2011; in the data active means potentiation above about 80%; inconclusive means between about 30% and that limit; further: 0% is about no effect
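Cells expressing TRPV1 were dye-loaded with Fluo-8 and read kinetically: 10 s baseline, 3 min after compound (agonist portion), then 2 min after EC20 capsaicin (allosteric enhancer portion). Calcium-bound dye fluorescence at 480/520 nm.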
TRPML1 agonist = qHTS for Agonists of the Human Mucolipin Transient Receptor Potential 1 (TRPML1); Mucolipin-1 (Homo sapiens), Q9GZU1; TRPML1-expressing cells, Ca2+ dye fluorescence, FDSS; activation, % (concentration not given with the values); hit rate 0.12% among 410,000; AID 624414, 2012; in the data active means activation above about 50%; inconclusive means mostly about 30% to 49%; further: 0% is about no effect
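Kinetic FDSS Ca2+ read in Tet-induced TRPML1-DL cells (ABD Ca8 dye plus quencher, 45-90 min RT loading): baseline, then compound, then 110 s agonist window; EC80 agonist 54-4 at 4uM final added afterwards for a 110 s antagonist window.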
* hit, by the source's call; ? = inconclusive; . = no result given.

SMILES	TRPML1 inh	TRPV1 ag	TRPV1 PAM	TRPML1 agonist
CCN1C(=O)c2cccc3c(Cl)ccc(c23)C1=O	-7.3	2.5	-2.6	-1.3
CCOC(=O)N1CCC(n2c(SCC(=O)N3CCC(C)CC3)nc3ccccc3c2=O)CC1	21.9	81.2*	-9.4	1.6
CCOC(=O)/C(C#N)=C(C)/C=C1\Sc2ccccc2N1CC	2.2	11.8	5.1	51.8*
O=C(CN1CCOCC1)Nc1nc(-c2ccccc2)cs1	24.3	85.3*	-13.1	1.4
CCN1C(=O)c2cccc3c(N)ccc(c23)C1=O	1.2	198.5*	5.5	-0.4
COc1cc(/C=C2/SC(=S)N(Cc3ccccc3)C2=O)ccc1OCC(=O)O	7.8	3.0	28.1	-0.3
C/C(=N/NC(=O)c1ccncc1)c1ccc(NC(=O)c2ccc(Cl)cc2Cl)cc1	18.8	-2.3	-10.7	-0.3
CCN(CC)c1ccc(/C=N/n2c(-c3ccccc3Br)n[nH]c2=S)cc1	-6.9	14.2	-9.6	19.0
COc1nc(Nc2ccc(C(C)C)cc2)nc(OC)n1	2.1	2.3	3.2	1.7
CC(C)(C)n1ncc2c(=O)n(Cc3c(F)ccc(F)c3Cl)cnc21	-4.9	.	.	2.7
O=C(CN1CCN(CC(=O)Nc2ccccc2Cl)CC1)NCC1(N2CCOCC2)CCCCC1	-10.4	-0.3	3.2	98.2*
O=C(CSc1nnc(NC(=O)c2cccc(F)c2)s1)NC1CC1	26.4	1.6	8.7	0.1
COC(=O)c1cc(NC(=O)Cc2ccccc2[N+](=O)[O-])cc(C(=O)OC)c1	-1.0	83.0*	-8.5	0.7
O=C(/C=C/c1cccc2ccccc12)N1CCOCC1	-0.7	91.9*	-18.7	1.5
Cc1ccc2c(c1)c1c3n2CCN(C(=O)c2ccc(C(F)(F)F)cc2)C3CCC1 (centres undefined)	-27.6	.	.	56.2*
Cn1ccc2c(N3CCCC3)cc3c(c21)C1CCC3C1 (centres undefined)	-0.2	.	.	-0.4
O=C(c1cc(-c2ccc(O)cc2)on1)N1CCCCCC1	-51.6*	-3.7	-1.5	2.9
COc1cc(C(=O)NCC(c2ccc(F)cc2)N2CCOCC2)ccc1OCc1ccccc1Cl (centres undefined)	0.0	5.9	18.3	0.7
Clc1ccc(CN(CC2CCCO2)C(c2cccs2)c2nnnn2C2CCCC2)cc1 (centres undefined)	-3.2	-1.9	-10.2	53.8*
CN1C(=CC=C2C=C(I)C(=O)C(I)=C2)C(C)(C)c2ccccc21	-5.3	18.7	-9.1	15.5
CN(C)C=Nc1nonc1-c1ccccc1	-2.5	1.6	1.7	-1.1
COc1cc(/C=C(\C#N)c2nc3ccccc3n2C)cc(OC)c1O	-21.9	25.2	?	59.5*
Cc1cccc(N2CCN(C(=O)c3ccccn3)CC2C)c1 (centres undefined)	5.4	?	-23.0	-0.7
CN1CCN(C(=O)/C=C/c2cn(-c3ccccc3)nc2-c2ccc3c(c2)OCCO3)CC1	-12.9	?	-3.9	1.4
CS(=O)(=O)N1CCN(Cc2cc3nc(-c4cccc5[nH]ncc45)nc(N4CCOCC4)c3s2)CC1	.	.	.	-1.0
SMILES	TRPML1 inh	TRPV1 ag	TRPV1 PAM	TRPML1 agonist
CC(OC(=O)C1CCCC1)C(=O)Nc1ccc(S(N)(=O)=O)cc1 (centres undefined)	8.2	1.3	-2.2	-0.3
Cc1cc(C)n(C(C)CC(=O)NCc2ccccc2C)n1 (centres undefined)	8.7	.	.	1.3
CCCCNc1c2c3c(cccc3n(C)c1=O)C(=O)c1ccccc1-2	-15.0	?	2.4	88.8*
COc1ccccc1NC(=O)N(Cc1nnc2n1CCCCC2)c1ccc(F)cc1	8.5	.	.	2.6
CCC(C)(C)c1ccc(OCC(=O)Nc2ccncc2)cc1	14.3	89.9*	-6.8	-0.4
CC(C)(C)OC(=O)N1CCC(c2c(C(=O)NCCN3CCC(Cc4ccccc4)CC3)cnn2-c2cccc(Cl)c2)CC1	-8.7	.	.	1.8
Fc1ccc(CNC(=S)NCc2ccccc2)cc1	22.8	84.2*	-4.2	0.6
CN(C)c1ccc(/C=C/c2ccnc3ccc(Br)cc23)cc1	.	.	.	54.5*
COCCNC(=O)CCc1c(C)nc2c(c(C)nn2-c2ccc(C)cc2)c1C	-12.5	85.2*	6.5	0.7
Cc1ccc(C(c2nnnn2C(C)(C)C)N(Cc2ccco2)Cc2cccs2)cc1 (centres undefined)	-9.1	24.2	14.2	60.1*
Cc1ccc([C@@H]2CC(=O)[C@@H]3CN(S(=O)(=O)c4ccc(C)cc4)[C@H](c4cccc5ccccc45)C[C@@H]3N2S(=O)(=O)c2ccc(Cl)cc2)cc1	1.6	.	.	1.0
CC1CCN(C(=O)CSc2nc3ccccc3c(=O)n2Cc2ccc3c(c2)OCO3)CC1	18.6	81.9*	-2.9	1.7
COc1ccc(NS(=O)(=O)c2cc(NC(=O)c3cnc(C)cn3)ccc2N2CCCC2)cc1	-12.2	?	-25.9	0.3
Cc1ccc(CNC(=O)Cc2ccc(-n3cccc3)cc2)cc1	22.9	3.9	-2.8	0.6
Cc1cc(N2CCCC2)c(F)cc1/C=C\[N+](=O)[O-]	-3.2	-5.9	28.1	51.5*
CCn1nc(-c2ccccc2C)nc2c(=O)n(C)c(=O)nc1-2	.	.	.	-0.4
O=C(Cc1ccccc1[N+](=O)[O-])Nc1ccc2c(c1)OCCO2	6.7	18.4	-9.0	-0.7
Cc1ccccc1C(=O)Nc1nnc(-c2ccc(C(C)(C)C)cc2)s1	6.6	-3.5	82.7*	0.9
Cn1cnnc1SCC(=O)Nc1nc(-c2ccccc2)cs1	-7.1	89.0*	-3.5	-1.2
COc1ccc(CC(=O)Nc2cccc3ncccc23)cc1OC	16.9	5.4	-6.2	0.3
C[C@@H]1CN([C@@H](C)CO)C(=O)CCCn2nncc2CO[C@H]1CN(C)Cc1cccc(O)c1	-13.3	.	.	-0.5
COc1cccc(NC(=O)c2ccc(S(=O)(=O)NCc3cccnc3)cc2)c1	18.1	1.9	3.2	-1.5
Cc1c(C)c2c(OCC(=O)NCc3ccncc3)cc3c(c2oc1=O)CCC(C)(C)O3	.	80.4*	-19.4	.
Cc1ccc(Nc2nc(-c3cccnc3)nc3ccccc23)cc1	0.4	95.1*	2.9	5.5
